Screens from PubChem.
Shown is part of a subset that was picked to be rich in hits.
SARS PLpro yeast: qHTS of Yeast-based Assay for SARS-CoV PLP. S. cerevisiae expressing SARS-CoV PLpro, growth rescue. Potency, µM (doses to about 32.9 µM), for inactives: at the highest dose activity, positive = growth rescue, most hits filed as activators. actives 0.19% (n = 330,000); calls by dose curve; further: potency means the concentration at half of the fitted maximal effect; 0% is about no effect; nearly all actives have a fitted effect of over 55% in size
AmpC detergent: qHTS Inhibitors of AmpC Beta-Lactamase (assay with detergent); actives 0.041% (n = 370,000); AmpC hydrolysis of nitrocefin, absorbance 480 nm, 0.01% Triton; Potency, µM (highest dose often 114 µM), without a hit: top-dose activity change, negative = inhibition, actives largely listed as inhibitors; P00811;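 further: potency means the concentration at half of the fitted maximal effect; 0% = no-compound wells and -100% = no-enzyme wells; nearly all actives have a fitted effect of over 25% in size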
Target sequence (P00811 whole entry, looked up): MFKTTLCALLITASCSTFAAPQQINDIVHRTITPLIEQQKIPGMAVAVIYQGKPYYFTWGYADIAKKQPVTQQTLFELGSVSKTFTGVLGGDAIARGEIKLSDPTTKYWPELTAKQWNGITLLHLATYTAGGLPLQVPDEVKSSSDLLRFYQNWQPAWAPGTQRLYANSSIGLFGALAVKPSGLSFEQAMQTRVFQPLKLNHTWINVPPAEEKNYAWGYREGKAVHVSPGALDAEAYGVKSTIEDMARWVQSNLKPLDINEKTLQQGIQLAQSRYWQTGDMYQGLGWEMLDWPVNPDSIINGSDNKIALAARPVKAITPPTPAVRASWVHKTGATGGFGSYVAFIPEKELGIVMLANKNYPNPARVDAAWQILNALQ
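AmpC (5.3 nM in the dispensed reagent) in 20 mM phosphate pH 7.0 with 0.01% (detergent screen) or 0.0001% Triton X-100 was preincubated with compounds for 15 min at room temperature. Nitrocefin was then added from an 800 uM solution, and hydrolysis was followed at 480 nm.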
AMA1-RON2 inh: qHTS for Inhibitors of AMA1-RON; Towards Development of Antimalarial Drug Lead: Primary Screen; Plasmodium falciparum AMA1 (3D7) - RON2 peptide interaction; AID 720542, 2013; actives 0.2% (n = 360,000); AlphaScreen AMA1-biotinylated RON2 peptide binding; Potency, µM (highest dose often 58.2 µM), without a hit: top-dose activity change, negative = inhibition, actives largely listed as inhibitors;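 further: potency means the concentration at half of the fitted maximal effect; 0% = vehicle wells and -100% = peptide control; nearly all actives have a fitted effect of over 45% in size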
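AMA1 (3D7) with his tag at 25 nM final met compounds first, then biotinylated RON2 peptide at 25 nM; detection used donor plus acceptor beads, 10 µg/mL apiece, read by AlphaScreen after 30 min at room temperature.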
AmpC inh no detg: qHTS Inhibitors of AmpC Beta-Lactamase (assay without detergent). P00811. AmpC nitrocefin hydrolysis, absorbance 480 nm, 0.0001% Triton. Potency, µM (doses to about 57.1 µM), without a hit: top-dose activity change, negative = inhibition, most hits filed as inhibitors. actives 0.52% (n = 330,000). AID 485341, 2010;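 further: potency means the concentration at half of the fitted maximal effect; plate controls were no compound for no effect and no enzyme for full effect; nearly all actives have a fitted effect of over 20% in size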
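AmpC (5.3 nM in the dispensed reagent) in 20 mM phosphate pH 7.0 with 0.01% (detergent screen) or 0.0001% Triton X-100 was preincubated with compounds for 15 min at room temperature. Nitrocefin was then added from an 800 uM solution, and hydrolysis was followed at 480 nm.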
Cycloheximide cs: Cycloheximide Counterscreen for Small Molecule Inhibitors of Shiga Toxin; cell reporter, cycloheximide protein synthesis inhibition counterscreen; max response, %; actives 12% (n = 300,000); AID 2314, 2010; in the data active means max response mostly above about 13%, no sharp cut-off; inactive means mostly below about 14%; further: read at 38.3 µM for the half of the compounds with a filed dose; 0% is about no effect
Shiga inhibitor: A qHTS for Small Molecule Inhibitors of Shiga Toxin. actives 9.2% (n = 290,000). AID 2315, 2010. inhibition, % at 38.7 µM. Vero cells, Shiga toxin protein synthesis inhibition reporter; in the data active means inhibition mostly above about 28%, no sharp cut-off; inactive means mostly below about 43%; further: 0% is about no effect
* = called active by the depositor; ? = inconclusive; nt = no result shown; + = active, no number; [ ] = dose if it differs, or a comment. Unless noted, the call rests on the fitted dose curve; in most records, active means well fitted curve in the direction sought with a large enough effect; inconclusive means small, poorly fitted or top-dose-only effect, or another doubt; inactive means no such curve, though single readings can be large; an effect the other way counts as inactive or inconclusive.

SMILES	SARS PLpro yeast	AmpC detergent	AMA1-RON2 inh	AmpC inh no detg	Cycloheximide cs	Shiga inhibitor
CCc1nnc(NC(=O)CSc2nc(C)cc(C)c2C#N)s1	-2%	-9%	-9%	-8%	15*	40
O=C(CCc1nnc(-c2ccccc2)o1)NCC1CCN(C2CCCC2)CC1	0%	1%	10%	-21%	4	-1
CCOc1cccc(-c2nn3c(-c4cc(C)[nH]n4)nnc3s2)c1	-6%	-11%	9%	-5%	10	15
C=CCn1c(C)cc(C(=O)COC(=O)CNC(=O)c2ccccc2)c1C	-1%	0%	3%	-4%	114*	11*
COc1ccc(OC)c(C(=O)N(C[C@H]2CC[C@@H]([C@@H]3CC[C@H](CO)O3)O2)C(C(=O)NC(C)(C)C)c2ccc(-c3ccccc3)cc2)c1 (some centres undefined)	18%	nt	9%	150%	nt	nt
Brc1ccc(-c2csc(/N=C/N3CCOCC3)n2)cc1	-17%	1%	-11%	56%	36*	49
O=C(Nc1nccs1)c1ccc(Br)cc1	14%	-2%	43%	-9%	27*	133*
O=c1c2c3c(sc2nc2n1N=C(c1cccs1)CS2)CCCC3	-4%	-16%	-3%	-27%	19*	73*
O=C(COC(=O)c1ccco1)NC1CCCCC1	0%	-6%	9%	-17%	22*	17
COc1ccc(/C=N\NC(=O)c2ccccc2)cc1COc1ccc(F)cc1	4%	0%	11%	-10%	27*	198
CN(C(=O)c1cccc(NC(=O)Cc2cccc(NC(=O)C3CCN(S(=O)(=O)c4cccc([N+](=O)[O-])c4)CC3)c2)c1)C1CC1	nt	nt	-1%	nt	nt	nt
Cc1nnc(SCCC(=O)Nc2ccc(F)cc2)s1	15%	0%	6%	-3%	7	5
CCOc1cc(/C=C2\CN(C)C/C(=C\c3ccc(O)c(OCC)c3)C2=O)ccc1O	-1%	2%	-3%	28%	27*	7
Cc1cc(Br)cc(/C=N/NC(=O)c2ccc3c(c2)OCO3)c1O	0%	-10%	34%	-40%	17*	26*
COc1cccc(C(=O)Nc2ccc(N3CCN(S(C)(=O)=O)CC3)cc2)c1	-4%	-3%	-2%	2%	13	26
O=c1oc(-c2cccs2)nc2sc3c(c12)CCCC3	1%	-1%	-3%	-7%	-2	0
CCOc1ccc(N(CC(=O)Nc2ccc(C)c(Cl)c2)S(C)(=O)=O)cc1	-3%	-13%	0%	-3%	24*	19
COc1ccc(NC(=O)CSc2nnc(NC(=O)Nc3ccc(OC)cc3)s2)cc1	nt	-1%	nt	nt	nt	nt
CSc1n[nH]c(NCc2ccccc2)n1	-1%	?	9%	-4%	9	29*
O=C(NN=Cc1ccccc1)NN=Cc1ccccc1	nt	nt	8%	nt	nt	nt
Cc1cccc(NC(=O)Nc2cccc(C)n2)n1	-3%	?	-1%	-33%	20*	86*
CCOc1c2ccc(C(=O)NCCc3cccs3)cc2nn1CC	5%	?	-2%	52%	48*	89*
COc1ccc(Nc2nnc(SCC(=O)c3cc(C)n(CC4CCCO4)c3C)s2)cc1 (centres undefined)	-1%	-2%	-29%	1%	43*	112*
CN(C)/C=N/c1c(C#N)cnn1-c1ccc(F)c(Cl)c1	nt	nt	nt	nt	15	32
Cc1cccc(-c2noc(CSc3nc(-c4ccc(F)cc4)cc(=O)[nH]3)n2)c1	nt	22%	nt	nt	nt	nt
SMILES	SARS PLpro yeast	AmpC detergent	AMA1-RON2 inh	AmpC inh no detg	Cycloheximide cs	Shiga inhibitor
CC(C)(C)n1nnnc1C(c1ccc(Cl)cc1)N(Cc1cccnc1)Cc1ccco1 (centres undefined)	-14%	?	10%	54%	-4	15
CN(C)C1(CNC(=O)c2cccc(S(=O)(=O)Nc3ccc(Br)cc3)c2)CCCCC1	-1%	0%	82%	-2%	nt	nt
CCOC(=O)C1(Cc2ccccc2Cl)CCN(C(=O)c2cc(C)on2)CC1	0%	-10%	0%	85%	28*	40*
COc1ccc(Nc2nc3ccccc3s2)cc1	0%	4%	-3%	-14%	50*	71
CC#CCC(CC#CC)c1nc2ccccc2c(=O)n1N	6%	-4%	-3%	-10%	-3	-1
Cc1cc(C(=O)N/N=C/c2cccs2)no1	-19%	-4%	11%	-20%	40*	58*
CCOC(=O)C1C(C(=O)OC)=C(c2ccc(OC)cc2)c2ccccc2N1S(=O)(=O)C(F)(F)F (centres undefined)	-13%	nt	-4%	54%	1	-15
COc1ccc2sc(NC(=O)c3ccco3)nc2c1	-16%	-9%	-3%	-18%	23*	30
Cc1ccc(OCCNC(=O)c2ccccc2N)cc1	4%	-2%	-4%	-7%	13*	27*
CN(C#N)c1nccc(-c2cccs2)n1	0%	-11%	0%	-14%	16	29
CC(=O)NC(Cc1cccc(F)c1)C(=O)NC1CCN(C(=O)Nc2ccc(C)cc2)CC1 (centres undefined)	1%	-3%	-4%	25%	-1	-6
Cc1cc(C)nc(N/N=C/c2ccccc2OCc2cccc(Br)c2)n1	-9%	-2%	34%	-37%	14*	17
Cc1nc(-c2ccccc2)sc1C(=O)CSc1ccccc1	-11%	-2%	32%	?	15	14
COc1ccc(OC)c(C(=O)COC(=O)c2ccccc2O)c1	-7%	-12%	23%	-20%	16*	110*
C/C(=N\Nc1ccccn1)c1ccc(OC(F)F)cc1	-1%	-1%	-3%	0%[2.29 µM]	18	38*
COc1ccc(C(=O)C(OC(=O)c2ccccc2Cl)c2ccccc2)cc1 (centres undefined)	-4%	?	20%	-26%	28*	83*
CS(=O)(=O)N1CCC(C(=O)NCc2ccc(F)cc2Cl)CC1	-2%	1%	31%	-9%	-1	-3
CCC(CC)COC(=O)C1=C(C)NC(=O)NC1c1cc(OC)ccc1OC (centres undefined)	6%	-15%	-4%	-6%	1	nt
C/C(=N\N=C(c1ccccc1)c1ccccc1)c1cccs1	-24%	-5%	-9%	-15%	7	25
CCOC(=O)C1=C(O)/C(=C\c2sccc2C)N=C1C	19%	8%	-4%[11.6 µM]	-19%	2	33
CC/C(=N\NC(=O)c1c(-c2ccccc2)noc1C)c1ccc(C)o1	3%	3%	23%	-46%	-1	-9
C=COCCNC(=O)C(=O)NCC(C)C	nt	nt	-7%	nt	nt	nt
CS(=O)(=O)c1ccc2nc(NC(=O)C3COc4ccccc4O3)sc2c1 (centres undefined)	-6%	5%	-2%	-30%	25*	38
Cc1ccc(S(=O)(=O)CC(=O)c2ccc(C(C)(C)C)cc2)cc1	-2%	0%	1%	-28%	6	26
